About 79,000 compounds went through this panel and 15% of them were active in at least one assay; those are over-represented in the sample as a whole. Activity calls are given as the source filed them. No stated cut-off is given here; in the data, active means growth inhibition above about 70%; inactive means the rest.
Legend:
[1] = NCI Yeast Anticancer Drug Screen. Data for the rad52 strain (AID 147);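 further: 0% = growth of vehicle-treated control cultures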; settings: S. cerevisiae rad52 mutant growth inhibition, active compounds read high
How it was run: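 Vehicle-treated cultures served as the reference for growth inhibition of compound-exposed yeast bearing a DNA repair mutation.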

[2] = NCI Yeast Anticancer Drug Screen. Data for the wt1 strain (AID 149);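 further: 0% = growth of vehicle-treated wt1 cultures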; settings: S. cerevisiae wt1 strain (SPY 50644) growth inhibition, active compounds read high
How it was run: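 Growth inhibition read against vehicle controls after compound exposure of the wt1 yeast strain.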

[3] = NCI Yeast Anticancer Drug Screen. Data for the rad50EPP+ strain (AID 151);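 further: 0% = growth of vehicle-treated control cultures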; settings: S. cerevisiae rad50 mutant strain, active compounds read high
How it was run: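 In this screen, rad50EPP+ yeast were exposed to compounds. Growth inhibition was scored against vehicle-treated controls.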

[4] = NCI Yeast Anticancer Drug Screen. Data for the mgt1 strain (AID 153); settings: S. cerevisiae mgt1 mutant growth inhibition, active compounds read high
How it was run: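 mgt1 strain exposed; growth vs vehicle control recorded as inhibition.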

[5] = NCI Yeast Anticancer Drug Screen. Data for the mec2-1 strain (AID 157); settings: S. cerevisiae mec2-1 strain, active compounds read high
How it was run: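 Vehicle-treated cultures served as reference for growth inhibition of compound-exposed mec2-1 yeast.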

[6] = NCI Yeast Anticancer Drug Screen. Data for the rad14 strain (AID 159);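 further: 0% = growth of vehicle-treated control cultures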; settings: S. cerevisiae rad14 strain growth inhibition, active compounds read high
How it was run: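 Growth inhibition vs vehicle controls; genetically altered yeast strain (DNA damage repair defect) treated with test compounds.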

[7] = NCI Yeast Anticancer Drug Screen. Data for the sgs1 mgt1 strain (AID 161);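 further: 0% = growth of cultures given vehicle only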; settings: S. cerevisiae sgs1 mgt1 strain, active compounds read high
How it was run: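 Genetically altered yeast, compound exposure, growth inhibition relative to vehicle.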

[8] = NCI Yeast Anticancer Drug Screen. Data for the CLN2oe strain (AID 163);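 further: 0% = growth of vehicle-only control cultures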; settings: S. cerevisiae CLN2oe strain, active compounds read high
How it was run: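 Inhibition relative to vehicle-treated yeast is reported. Cells: strain with genetic alteration in cell-cycle control, grown with compound.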

[9] = NCI Yeast Anticancer Drug Screen. Data for the cln2 rad14 strain (AID 165);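 further: 0% = growth equal to vehicle treated cultures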; settings: S. cerevisiae cln2 rad14 strain, active compounds read high
How it was run: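 Each compound was tested on cln2 rad14 yeast. Inhibition of growth was calculated against vehicle-exposed controls.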

[10] = NCI Yeast Anticancer Drug Screen. Data for the bub3 strain (AID 167); settings: S. cerevisiae bub3 mutant strain, active compounds read high
How it was run: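 Readout: yeast growth inhibition, expressed relative to vehicle-only wells. The test organism is a mutant strain from a panel with lesions in DNA repair or checkpoint genes.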

[11] = NCI Yeast Anticancer Drug Screen. Data for the wt2 strain (AID 169);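 further: 0% = growth of vehicle-treated yeast cultures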; settings: S. cerevisiae wt2 strain growth inhibition, active compounds read high
How it was run: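 Inhibition of yeast growth was determined after compound treatment, normalised to controls receiving only vehicle.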

[12] = NCI Yeast Anticancer Drug Screen. Data for the mlh1 strain (AID 171);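 further: 0% = growth of vehicle-treated control cultures of the same strain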; settings: S. cerevisiae mlh1 strain growth inhibition, active compounds read high
How it was run: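 Vehicle-normalised growth inhibition of a repair- or checkpoint-altered yeast strain following compound treatment.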

[13] = NCI Yeast Anticancer Drug Screen. Data for the sgs1 strain (AID 173);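 further: 0% = growth of vehicle-only control cultures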; settings: S. cerevisiae sgs1 mutant, active compounds read high
How it was run: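 Screen format: yeast with repair or checkpoint alterations, compound exposure, growth read relative to vehicle.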

[14] = NCI Yeast Anticancer Drug Screen. Data for the mlh1 rad18 strain (AID 175); settings: S. cerevisiae mlh1 rad18 strain growth inhibition, active compounds read high
How it was run: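 Vehicle-treated cultures served as the reference for growth inhibition in a yeast strain carrying DNA damage repair alterations exposed to each compound.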

[15] = NCI Yeast Anticancer Drug Screen. Data for the rad18 strain (AID 177); settings: S. cerevisiae rad18 mutant growth inhibition, active compounds read high
How it was run: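 Test articles were incubated with altered yeast defective in DNA damage repair. Results are given as inhibition of growth versus vehicle.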

[16] = NCI Yeast Anticancer Drug Screen. Data for the rad50 strain (AID 155);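 further: 0% = growth of vehicle-only cultures of the same strain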; settings: S. cerevisiae rad50 strain growth inhibition, active compounds read high
How it was run: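 Readout: growth inhibition relative to vehicle-treated cultures. Compound exposure was carried out in a genetically defined yeast strain deficient in DNA damage repair.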

[17] = at 5.0 µM (retest, dose inferred, filed as 0.5)
[18] = at 50.0 µM (retest, dose inferred, filed as 5.0)

Measured: growth inhibition

CCCCOC(=O)N[C@H]1CCc2cc(OC)c(OC)c(OC)c2-c2ccc(SC)c(=O)cc21
inactive: [1]; at 1.2 µM -2% | [1]; at 3.7 µM 1% | [1]; at 11.0 µM 6% | [1]; at 33.0 µM 36% | [2]; at 1.2 µM -2% | [2]; at 3.7 µM -3% | [2]; at 11.0 µM -4% | [2]; at 33.0 µM 3% | [2]; at 100.0 µM 55% | [3]; at 1.2 µM 1% | [3]; at 3.7 µM -1% | [3]; at 11.0 µM -4% | [3]; at 33.0 µM -6% | [3]; at 100.0 µM -11% | [4]; at 1.2 µM -5% | [4]; at 3.7 µM -3% | [4]; at 11.0 µM -1% | [4]; at 33.0 µM 49% | [5]; at 1.2 µM -6% | [5]; at 3.7 µM -3% | [5]; [17] -19% | [5]; at 11.0 µM -2% | [5]; at 33.0 µM 15% | [5]; [18] 48% | [5]; at 50.0 µM 53% | [6]; at 1.2 µM -1% | [6]; at 3.7 µM 2% | [6]; at 11.0 µM 7% | [6]; at 33.0 µM 49% | [7]; [17] 3% | [7]; [18] -13% | [8]; at 1.2 µM -2% | [8]; at 3.7 µM -5% | [8]; at 11.0 µM -1% | [8]; at 33.0 µM 30% | [9]; [17] -17% | [9]; [18] 60% | [9]; at 50.0 µM 58.3% | [10]; at 1.2 µM -9% | [10]; at 3.7 µM -8% | [10]; [17] 0% | [10]; at 11.0 µM -5% | [10]; at 33.0 µM 2% | [10]; [18] 55% | [11]; at 1.2 µM -2% | [11]; at 3.7 µM -3% | [11]; at 11.0 µM -1% | [11]; at 33.0 µM 29% | [12]; at 1.2 µM -4% | [12]; at 3.7 µM -3% | [12]; at 11.0 µM 2% | [12]; at 33.0 µM 27% | [13]; at 1.2 µM -3% | [13]; at 3.7 µM -5% | [13]; at 11.0 µM 2% | [13]; at 33.0 µM 38% | [14]; [17] -12% | [14]; [18] 47% | [15]; at 1.2 µM -1% | [15]; at 3.7 µM 0% | [15]; at 11.0 µM 7% | [15]; at 33.0 µM 26%
active: [1]; at 100.0 µM 77% | [4]; at 100.0 µM 77% | [5]; at 100.0 µM 81% | [6]; at 100.0 µM 84% | [7]; at 50.0 µM 82.5% | [8]; at 100.0 µM 79% | [10]; at 50.0 µM 77.8% | [10]; at 100.0 µM 81% | [11]; at 100.0 µM 86% | [12]; at 100.0 µM 90% | [13]; at 100.0 µM 89% | [14]; at 50.0 µM 92.9% | [15]; at 100.0 µM 80%

O=C(COC(=O)c1cc(O)c(O)c(O)c1)c1ccc(-c2ccccc2)cc1
active: [1]; at 100.0 µM 96% | [2]; at 100.0 µM 97% | [3]; at 33.0 µM 91% | [3]; at 100.0 µM 96% | [16]; [18] 94% | [16]; at 100.0 µM 95% | [5]; [18] 95% | [5]; at 100.0 µM 97% | [6]; at 100.0 µM 95% | [7]; [18] 98% | [8]; at 100.0 µM 83% | [10]; [18] 97% | [10]; at 100.0 µM 97% | [11]; at 100.0 µM 95% | [12]; at 100.0 µM 95% | [13]; at 100.0 µM 97% | [14]; [18] 97% | [15]; at 100.0 µM 95%
inactive: [1]; at 1.2 µM -2% | [1]; at 3.7 µM 2% | [1]; at 11.0 µM 8% | [1]; at 33.0 µM 38% | [2]; at 1.2 µM -3% | [2]; at 3.7 µM -3% | [2]; at 11.0 µM -2% | [2]; at 33.0 µM 10% | [3]; at 1.2 µM 6% | [3]; at 3.7 µM 21% | [3]; at 11.0 µM 47% | [16]; at 1.2 µM -1% | [16]; at 3.7 µM 1% | [16]; [17] -16% | [16]; at 11.0 µM 11% | [16]; at 33.0 µM 42% | [16]; at 50.0 µM 45.9% | [5]; at 1.2 µM -3% | [5]; at 3.7 µM -3% | [5]; [17] 6% | [5]; at 11.0 µM 3% | [5]; at 33.0 µM 34% | [5]; at 50.0 µM 30.4% | [6]; at 1.2 µM 1% | [6]; at 3.7 µM 1% | [6]; at 11.0 µM 9% | [6]; at 33.0 µM 44% | [7]; [17] 7% | [7]; at 50.0 µM 60.9% | [8]; at 1.2 µM -6% | [8]; at 3.7 µM -9% | [8]; at 11.0 µM -11% | [8]; at 33.0 µM -1% | [9]; [17] -84% | [9]; [18] -12% | [9]; at 50.0 µM 0.6% | [10]; at 1.2 µM -4% | [10]; at 3.7 µM -3% | [10]; [17] 3% | [10]; at 11.0 µM -3% | [10]; at 33.0 µM 21% | [10]; at 50.0 µM 59.2% | [11]; at 1.2 µM -3% | [11]; at 3.7 µM -5% | [11]; at 11.0 µM -4% | [11]; at 33.0 µM 66% | [12]; at 1.2 µM -3% | [12]; at 3.7 µM 0% | [12]; at 11.0 µM 4% | [12]; at 33.0 µM 57% | [13]; at 1.2 µM -1% | [13]; at 3.7 µM 1% | [13]; at 11.0 µM 11% | [13]; at 33.0 µM 63% | [14]; [17] 19% | [14]; at 50.0 µM 40.2% | [15]; at 1.2 µM -1% | [15]; at 3.7 µM 2% | [15]; at 11.0 µM 12% | [15]; at 33.0 µM 58%
